This passage reports z-score and composite z-score results from PubChem BioAssay.

Assay [1] in a line: E. coli DRC41 culture turbidity changes, primary screen, E. coli filamentation inducer project, strain DRC41, OD650, 48 h (AID 1152).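 Note: E. coli MC1000 strain DRC41 lacking acrAB efflux pump and sulA.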 The settings on record: E. coli DRC41 (acrAB sulA), higher = more signal, called active from +8 up or from −8 down.
Assay [2] can be described thus: small-molecule binders of probe aLefty1, primary screen, biochemical, small-molecule microarray, 635/667 nm fluorescence (AID 1153).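 Note: score merges spot fluorescence with signal-to-noise ratio from the scanned slide images.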 The following applies: higher = more signal.
Assay [3] can be described thus: PSAC antagonists in infected red cells, primary screen, cell-based, P. falciparum Indochina, OD700, 1 h (AID 1154). The following applies: P. falciparum Indochina infected RBC osmotic lysis, higher = more signal, called active from +8 up or from −8 down.
A short description of assay [4]: PSAC antagonists in infected red cells, primary screen, cell-based, P. falciparum Indochina, OD700, 2 h (AID 1155).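 Note: lysis reports solute entry through the parasite surface anion channel PSAC; channel blockers reduce lysis of infected cells.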 The following applies: P. falciparum Indochina infected erythrocytes, osmotic lysis OD700; higher = more signal, called active from +8 up or from −8 down.
A short description of assay [5]: osmotic lysis modulators in infected erythrocytes, primary screen, PSAC antagonist project, cell-based, P. falciparum Indochina, OD700, 3 h (AID 1156). The settings on record: higher = more signal, called active from +8 up or from −8 down.
Assay [6] in a line: PSAC antagonists in infected red cells, primary screen, cell-based, P. falciparum Indochina, OD700, 18 h (AID 1157). The following applies: P. falciparum Indochina infected erythrocytes, osmotic lysis OD700, 18 h; higher = more signal, called active from +8 up or from −8 down.
The nature of assay [7]: modulators of S6 phosphorylation in cells, primary screen, cell-based, A549, cytoblot, luminescence, serum-stimulated (AID 1158).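 Note: serum-stimulated A549 lung adenocarcinoma cells; signal is phosphorylated S6 detected by cytoblot immunostaining with HRP secondary.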 The following applies: A549 phospho-S6 cytoblot, 5 h, higher = more signal.
Assay [8] addresses NADPH oxidase 2 (Homo sapiens) (UniProt P04839). As to the kind of experiment: NOX2-dependent H2O2 signal modulators, primary screen, NOX inhibitor project, cell-based, HEK293-NOX2, PMA-stimulated, Amplex Red fluorescence (AID 1159). Note: test concentration not given here. The following applies: 45 min, higher = more signal, called active from +8 up or from −8 down.
Assay [9] deals with NADPH oxidase 4 (Homo sapiens) (UniProt Q9NPH5). As to the kind of experiment: NOX4-dependent H2O2 signal modulators, primary screen, NOX inhibitor project, cell-based, HEK293-NOX4, tetracycline-induced, Amplex Red fluorescence (AID 1160). The following applies: 45 min, higher = more signal, called active from +8 up or from −8 down.
NADPH oxidase 4 (Homo sapiens), sequence (Q9NPH5 whole entry, looked up): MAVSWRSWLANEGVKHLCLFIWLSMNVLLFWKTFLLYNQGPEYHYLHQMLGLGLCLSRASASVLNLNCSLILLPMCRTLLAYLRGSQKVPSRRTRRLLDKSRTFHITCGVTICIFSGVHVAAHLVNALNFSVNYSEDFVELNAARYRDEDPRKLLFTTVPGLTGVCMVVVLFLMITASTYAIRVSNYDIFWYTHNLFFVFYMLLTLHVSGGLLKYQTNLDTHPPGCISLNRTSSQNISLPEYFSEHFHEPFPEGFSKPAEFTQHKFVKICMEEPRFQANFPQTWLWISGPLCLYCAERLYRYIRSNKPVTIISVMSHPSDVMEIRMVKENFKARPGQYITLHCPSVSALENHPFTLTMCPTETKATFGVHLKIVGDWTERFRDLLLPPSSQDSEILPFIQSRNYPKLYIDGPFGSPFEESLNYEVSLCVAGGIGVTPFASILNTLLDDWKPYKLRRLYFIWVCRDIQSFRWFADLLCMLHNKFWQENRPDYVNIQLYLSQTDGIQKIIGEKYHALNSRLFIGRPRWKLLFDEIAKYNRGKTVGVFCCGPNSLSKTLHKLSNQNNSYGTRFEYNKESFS
The target of assay [10] is NADPH oxidase 5 (Homo sapiens) (UniProt Q96PH1). As to the kind of experiment: NOX5-dependent H2O2 signal modulators, primary screen, NOX inhibitor project, cell-based, HEK293-NOX5, Amplex Red fluorescence (AID 1161). The settings on record: HEK293-NOX5, ionomycin, 45 min, higher = more signal.
NADPH oxidase 5 (Homo sapiens), sequence (Q96PH1 whole entry, looked up): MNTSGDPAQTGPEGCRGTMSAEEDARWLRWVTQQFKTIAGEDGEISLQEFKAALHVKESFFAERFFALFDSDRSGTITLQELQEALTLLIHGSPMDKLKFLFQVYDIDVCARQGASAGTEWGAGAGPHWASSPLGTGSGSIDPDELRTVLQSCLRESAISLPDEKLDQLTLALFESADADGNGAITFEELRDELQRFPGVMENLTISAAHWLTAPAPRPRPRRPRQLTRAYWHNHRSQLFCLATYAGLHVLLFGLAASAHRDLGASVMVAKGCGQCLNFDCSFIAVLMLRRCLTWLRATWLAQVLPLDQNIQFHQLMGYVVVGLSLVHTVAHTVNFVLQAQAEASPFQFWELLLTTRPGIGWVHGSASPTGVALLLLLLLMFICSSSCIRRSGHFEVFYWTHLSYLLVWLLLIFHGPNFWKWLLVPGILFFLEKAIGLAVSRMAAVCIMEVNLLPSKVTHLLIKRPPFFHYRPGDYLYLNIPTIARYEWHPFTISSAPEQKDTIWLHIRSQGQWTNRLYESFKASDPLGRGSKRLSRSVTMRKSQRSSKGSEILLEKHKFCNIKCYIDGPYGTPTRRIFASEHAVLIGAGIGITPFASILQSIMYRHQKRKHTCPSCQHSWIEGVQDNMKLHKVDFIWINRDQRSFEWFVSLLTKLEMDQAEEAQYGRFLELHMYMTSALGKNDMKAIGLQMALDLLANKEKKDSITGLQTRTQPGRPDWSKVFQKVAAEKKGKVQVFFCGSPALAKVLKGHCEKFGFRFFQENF
The nature of assay [11]: A549 cell viability effects, profiling panel, calcein-AM fluorescence, 48 h, basal (AID 1162). Note: test concentration not given here. The settings on record: higher = more signal.
Assay [12] in a line: adipocyte viability effects, profiling panel, cell-based, 3T3-L1 adipocytes, calcein-AM fluorescence, 48 h, basal (AID 1163). Note: test concentration not given here. The following applies: 3T3-L1 adipocytes viability, higher = more signal.
The nature of assay [13]: HepG2 cell viability effects, profiling panel, calcein-AM fluorescence, 48 h, basal (AID 1164). Note: test concentration not given here. The settings on record: higher = more signal.
A short description of assay [14]: MM1S cell viability effects, profiling panel, calcein-AM fluorescence, 48 h, basal (AID 1165).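 Note: viability of MM1S multiple myeloma cells under basal unstimulated conditions; test concentration not given here.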 The following applies: higher = more signal.
Assay [15] can be described thus: basal RPMI8226 viability, no added stimulus, profiling panel, cell-based, calcein-AM fluorescence, 48 h, PK04 Diversity Set (AID 1166).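 Note: cells grown under basal conditions without added stimulus; test concentration not given here.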 The following applies: RPMI8226 myeloma viability, higher = more signal.
Assay [16] is described as follows: basal HepG2 mitochondrial membrane potential changes, profiling panel, cell-based, JC-1 fluorescence, 24 h, 100 nL compound (AID 1167). Note: test concentration not given here. The settings on record: higher = more signal.
Assay [17] in a line: basal 3T3-L1 adipocyte mitochondrial potential changes, profiling panel, cell-based, JC-1 fluorescence, 3T3-L1 adipocytes, 24 h, 100 nL compound (AID 1168). Note: test concentration not given here. The following applies: JC-1 mitochondrial fluorescence, higher = more signal, called active from +8 up or from −8 down.
Assay [18] can be described thus: basal RPMI8226 mitochondrial membrane potential changes, profiling panel, cell-based, JC-1 fluorescence, 24 h, 100 nL compound (AID 1169). Note: test concentration not given here. The following applies: RPMI8226 myeloma, JC-1 mitochondrial potential fluorescence, higher = more signal.
Assay [19] can be described thus: basal MM1S mitochondrial membrane potential changes, profiling panel, cell-based, JC-1 fluorescence, 24 h, 100 nL compound (AID 1170). Note: test concentration not given here. The following applies: higher = more signal.
A short description of assay [20]: A549 lung cancer cell viability effects, profiling panel, resazurin fluorescence, 24 h, PK04 Diversity Set (AID 1171). Note: test concentration not given here. The settings on record: higher = more signal, called active from +8 up or from −8 down. (Alamar Blue is a resazurin reagent that responds to reducing activity.)

Active and inactive are the calls of the source.

NADPH oxidase 2 (Homo sapiens), sequence (P04839 whole entry, looked up): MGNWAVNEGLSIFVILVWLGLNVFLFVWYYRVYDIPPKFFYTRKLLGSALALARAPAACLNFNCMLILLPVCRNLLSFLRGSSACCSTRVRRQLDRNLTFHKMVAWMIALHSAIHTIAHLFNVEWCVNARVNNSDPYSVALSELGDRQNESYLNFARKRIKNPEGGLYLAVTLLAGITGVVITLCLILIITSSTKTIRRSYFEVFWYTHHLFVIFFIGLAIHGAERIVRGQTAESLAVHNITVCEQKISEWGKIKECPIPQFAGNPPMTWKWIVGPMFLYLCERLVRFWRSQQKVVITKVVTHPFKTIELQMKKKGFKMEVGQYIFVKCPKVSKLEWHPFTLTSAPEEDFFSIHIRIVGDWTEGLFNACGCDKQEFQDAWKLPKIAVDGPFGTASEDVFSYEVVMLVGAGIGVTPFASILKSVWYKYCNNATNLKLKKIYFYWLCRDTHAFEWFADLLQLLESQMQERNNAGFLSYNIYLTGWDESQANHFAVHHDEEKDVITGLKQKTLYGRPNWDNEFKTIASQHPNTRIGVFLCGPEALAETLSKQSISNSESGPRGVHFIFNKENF

For `COCCOC(=O)N1C(=O)[C@@]2(c3cc(C#CCC(C(=O)OC)C(=O)OC)ccc31)[C@H](c1ccccc1OCCO)N1[C@H](c3ccccc3)[C@H](c3ccccc3)OC(=O)[C@H]1[C@@H]2C(N)=O`, the z-score is 0.483 (inactive) in assay [1]; 7.64 (inactive) in [3]; 2.55 (inactive) in assay [4]; 0.678 (inactive) in assay [5]; 1.42 (inactive) in [6]; -0.127 in assay [7]. For the same compound, the z-score in [8] is 0.821 (inactive); in assay [9], 0.383 (inactive); in [10], -1.85; in assay [11], 0.597; in assay [12] it was 0.0915; in [13], -1.58. For the same compound, the z-score in assay [14] is -3.4; in assay [15], -4.17; in assay [16], -0.603; in assay [17] it was 1.69 (inactive); in [18] it was -0.986; in assay [19] it was -1.84. The z-score in assay [20] is -0.212 (inactive). This compound yielded a composite z-score in [2] of 0.479.
Turning to `COC(=O)[C@@]1(Cc2ccc(OC)cc2)[C@H]2c3cc(C(=O)N4CCCC4)n(Cc4ccccn4)c3C[C@H]2CN1C(=O)c1ccccc1`, the z-score is -0.824 (inactive) in assay [1]; 3.64 (inactive) in [3]; 0.537 (inactive) in [4]; 1.1 (inactive) in assay [5]; 0.814 (inactive) in assay [6]; -0.569 in assay [7]. Moreover, the z-score is 0.29 (inactive) in assay [8]; -1 (inactive) in [9]; -3.2 in [10]; -0.87 in assay [11]; 0.588 in assay [12]; -0.379 in assay [13]. The z-score is -1.9 in [14]; -0.676 in [15]; 1.85 in assay [16]; -0.85 (inactive) in [17]; 0.556 in assay [18]; 0.208 in assay [19]. The z-score in [20] is -0.823 (inactive). Moreover, the composite z-score in assay [2] was 0.595.
Regarding `C=CCC(OC(C)=O)[C@@H]1[C@@H](N(Cc2ccc(-c3ccccc3)cc2)C(=O)Cc2ccc(F)cc2)c2cc(OCCCO)ccc2N1C(=O)c1ccc2ccccc2n1` (stereo not given in full), the z-score was 1.51 (inactive) in assay [1]; 0.879 (inactive) in assay [3]; 1.19 (inactive) in assay [4]; -0.385 (inactive) in [5]; 0.505 (inactive) in [6]; 0.374 in assay [7]. Also, the z-score was -0.632 (inactive) in [8]; 0.631 (inactive) in [9]; 1.95 in assay [10]; 1.07 in assay [11]; 0.203 in assay [12]; 1.14 in assay [13]. In addition, the z-score is -2.11 in assay [14]; 0.246 in assay [15]; 2.97 in assay [16]; 0.25 (inactive) in assay [17]; -0.359 in assay [18]; 1.7 in assay [19]. Also, in assay [20], the z-score was 1.37 (inactive). The composite z-score in assay [2] stood at 0.22.
With `O=C(O)[C@H]1C[C@H]2C(=O)NCC(=O)N2[C@H]1c1ccc(O)cc1`, the z-score in assay [1] was 1.55 (inactive); in assay [3] it was 2.81 (inactive); in assay [4], 0.898 (inactive); in [5] it was -2.6 (inactive); in assay [6], 0.276 (inactive); in assay [7], 0.586. In addition, the z-score in [8] was -1.99 (inactive); in [9] it was -1.12 (inactive); in [10], -0.575; in assay [11] it was 1.14; in assay [12], 0.108; in assay [13] it was 0.752. The z-score in assay [14] is -2.55; in [15], -0.593; in assay [16], 2.37; in assay [17], -0.262 (inactive); in assay [18], -0.629; in assay [19], -1.43. Also, the z-score in assay [20] was 0.672 (inactive). In assay [2], this compound displayed a composite z-score of -0.0171.
In the case of `O=c1oc(-c2ccccc2)nc2cc(Br)ccc12`, the z-score is 0.311 (inactive) in assay [1]; 3.27 (inactive) in assay [3]; 0.635 (inactive) in [4]; -1.02 (inactive) in [5]; 0.845 (inactive) in assay [6]; -0.29 in assay [7]. In addition, the z-score in assay [8] was 0.377 (inactive); in assay [9], -0.138 (inactive); in assay [10], -0.291; in assay [11], -0.423; in [12], 0.111; in assay [13], 0.659. For the same compound, the z-score is -1.99 in assay [14]; -0.633 in [15]; -0.773 in assay [16]; 0.67 (inactive) in assay [17]; -0.0586 in [18]; 0.873 in assay [19]. Moreover, in assay [20], the z-score was -0.141 (inactive). The compound further came in with a composite z-score in assay [2] of -0.0099.
Take `C#CCN(C(/C=C/c1ccccc1)CO)C(C(=O)O)c1ccccc1` (stereo not given): the z-score in assay [1] was 1.86 (inactive); in [3], 0.175 (inactive); in assay [4], -1.57 (inactive); in assay [5] it was -0.168 (inactive); in assay [6] it was -2.09 (inactive); in assay [7], 1.81. Also, the z-score in assay [8] is -0.269 (inactive); in assay [9] it was -0.46 (inactive); in assay [10], -0.191; in [11], -0.341; in assay [12] it was 1.45; in [13], -0.996. Besides, the z-score is -0.659 in assay [14]; -1.23 in assay [15]; 0.277 in assay [16]; 1.08 (inactive) in assay [17]; -0.782 in assay [18]; 0.0117 in assay [19]. Moreover, the z-score in assay [20] was -0.668 (inactive). This compound yielded a composite z-score in assay [2] of -0.319.
Consider `CCCC[C@@H]1C[C@H]1[C@@H](NC(=O)c1ccc(-c2ccccc2)cc1)c1ccc(-c2ccccc2)cc1`, for which the z-score in [1] was -2.4 (inactive); in [3] it was 2.15 (inactive); in assay [4], 0.275 (inactive); in assay [5], 1.68 (inactive); in assay [6] it was 0.446 (inactive); in assay [7], -0.456. The z-score was -1.32 (inactive) in assay [8]; -2 (inactive) in assay [9]; -0.619 in [10]; -1.78 in assay [11]; 0.441 in [12]; -0.997 in [13]. The z-score in assay [14] was -2.17; in assay [15], -2.33; in assay [16], -0.922; in [17], -0.949 (inactive); in [18] it was 0.196; in assay [19], -0.391. In addition, in assay [20], the z-score was 0.719 (inactive). In addition, the composite z-score in assay [2] is 0.0341.
Turning to `CCCC[C@H]1OB(O)C[C@H]2C1=C(C)C[C@H]1C(=O)N(Cc3ccccc3)C(=O)[C@H]12`, the z-score was 1.53 (inactive) in assay [1]; 1.27 (inactive) in [3]; 0.0503 (inactive) in [4]; -0.348 (inactive) in assay [5]; 0.157 (inactive) in assay [6]; 0.918 in assay [7]. Besides, the z-score in assay [8] was 0.0393 (inactive); in [9], 0.765 (inactive); in assay [10], 0.789; in assay [11], 0.601; in assay [12], 0.379; in [13], -0.152. Moreover, the z-score is -0.551 in [14]; -0.0458 in assay [15]; -0.432 in assay [16]; 0.203 (inactive) in [17]; -0.333 in [18]; 0.625 in assay [19]. Besides, the z-score in assay [20] was 0.174 (inactive). This compound also registered a composite z-score in assay [2] of -0.147.
In the case of `C=CCC(OC(C)=O)[C@@H]1[C@@H](N(Cc2cccc3ccccc23)C(=O)c2cccc3ccccc23)c2cc(OCCCO)ccc2N1C(=O)c1ccc2ccccc2n1` (stereo not given in full), the z-score in assay [1] was -0.773 (inactive); in [3], 1.1 (inactive); in assay [4] it was 0.613 (inactive); in assay [5], -0.249 (inactive); in assay [6], 0.532 (inactive); in [7], 0.443. The z-score in assay [8] is -0.62 (inactive); in [9], -0.419 (inactive); in [10] it was -2.42; in [11], -0.7; in assay [12], 0.161; in [13], -0.571. Further, the z-score is -0.399 in [14]; -0.128 in assay [15]; 0.978 in assay [16]; -1.2 (inactive) in [17]; -0.133 in [18]; 0.248 in [19]. Moreover, in assay [20], the z-score is 0.0076 (inactive). Moreover, the composite z-score in assay [2] turned out to be 0.0622.
